Measurements published in PubChem BioAssay AID1159580 (chemical genetic matrix, 2015).
In all, about 5,500 compounds went through this assay and about 2,000 (36%) were called active. Another 18% or so got no clear call; they are omitted. No stated cut-off is given here; in the data, active means normalized growth mostly below about 0.91 (no sharp cut-off); inconclusive means no clear call, values can overlap the other calls; inactive means mostly above about 0.92. The list shows a part of the results.

Assay: chemical genetic growth profiling, strain panel (AID 1159580);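 further: tested at 20 µM; growth read once vehicle control cultures reached saturation at 30 °C; 1 = growth at the plate median or of vehicle wells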
Settings: growth OD

Measured: normalized growth

CCN(CC)C(=O)c1cccc(C)c1
inactive: S. cerevisiae deletion strains, locus YKL009W, strain mrt4, stronger effect = lower value 0.956 | S. cerevisiae deletion strains, locus YKL068W, stronger effect = lower value 0.989 | S. cerevisiae deletion strains, locus YKL085W, strain MDH1 (second series), stronger effect = lower value 1 | S. cerevisiae deletion strains, locus YKL085W, strain MDH1, stronger effect = lower value 1 | S. cerevisiae deletion strains, locus YKL160W, strain elf1, stronger effect = lower value 1.02 | S. cerevisiae deletion strains, locus YKL190W, strain CNB1, stronger effect = lower value 0.988 | S. cerevisiae deletion strains, locus YKR001C, strain vps1, stronger effect = lower value 1.01 | S. cerevisiae deletion strains, locus YKR026C, strain gcn3, stronger effect = lower value 1.04 | S. cerevisiae deletion strains, locus YKR091W, strain srl3, stronger effect = lower value 1.03 | S. cerevisiae deletion strains, locus YLL001W, strain dnm1, stronger effect = lower value 1.03 | S. cerevisiae deletion strains, locus YLL026W, stronger effect = lower value 1.04 | S. cerevisiae deletion strains, locus YLL041C, strain sdh2, stronger effect = lower value 1.03 | S. cerevisiae deletion strains, locus YLR027C, strain aat2, stronger effect = lower value 1.02 | S. cerevisiae deletion strains, locus YLR039C, strain RIC1, stronger effect = lower value 1.06 | S. cerevisiae deletion strains, locus YLR058C, strain SHM2, stronger effect = lower value 1 | S. cerevisiae deletion strains, locus YLR102C, strain apc9, stronger effect = lower value 0.999 | S. cerevisiae deletion strains, locus YLR113W, strain HOG1, stronger effect = lower value 0.975 | S. cerevisiae deletion strains, locus YLR221C, strain rsa3, stronger effect = lower value 1.02 | S. cerevisiae deletion strains, locus YLR258W, strain gsy2, stronger effect = lower value 1.04 | S. cerevisiae deletion strains, locus YLR262C, strain YPT6 (second series), stronger effect = lower value 1.03 | S. cerevisiae deletion strains, locus YLR262C, strain YPT6, stronger effect = lower value 1.02 | S. cerevisiae deletion strains, locus YLR268W, strain sec22, stronger effect = lower value 0.978 | S. cerevisiae deletion strains, locus YLR320W, strain mms22, stronger effect = lower value 1.04 | S. cerevisiae deletion strains, locus YLR330W, strain CHS5, stronger effect = lower value 0.993 | S. cerevisiae deletion strains, locus YLR342W, strain FKS1 (second series), stronger effect = lower value 0.987 | S. cerevisiae deletion strains, locus YLR342W, strain FKS1, stronger effect = lower value 1.01 | S. cerevisiae deletion strains, locus YLR357W, strain rsc2, stronger effect = lower value 1.09 | S. cerevisiae deletion strains, locus YLR370C, strain arc18, stronger effect = lower value 1.03 | S. cerevisiae deletion strains, locus YLR371W, strain rom2, stronger effect = lower value 0.982 | S. cerevisiae deletion strains, locus YLR384C, strain iki3, stronger effect = lower value 1.06 | S. cerevisiae deletion strains, locus YLR418C, strain cdc73, stronger effect = lower value 1.05 | S. cerevisiae deletion strains, locus YML016C, strain PPZ1, stronger effect = lower value 1.01 | S. cerevisiae deletion strains, locus YML032C, strain rad52, stronger effect = lower value 0.995 | S. cerevisiae deletion strains, locus YML120C, strain ndi1, stronger effect = lower value 1.02 | S. cerevisiae deletion strains, locus YML124C, strain tub3, stronger effect = lower value 0.998 | S. cerevisiae deletion strains, locus YMR058W, strain fet3, stronger effect = lower value 1.04 | S. cerevisiae deletion strains, locus YMR078C, strain ctf18, stronger effect = lower value 0.994 | S. cerevisiae deletion strains, locus YMR125W, strain sto1, stronger effect = lower value 1.03 | S. cerevisiae deletion strains, locus YMR129W, stronger effect = lower value 1.03 | S. cerevisiae deletion strains, locus YMR205C, strain PFK2, stronger effect = lower value 1.06 | S. cerevisiae deletion strains, locus YMR223W, strain ubp8, stronger effect = lower value 1 | S. cerevisiae deletion strains, locus YMR231W, strain pep5, stronger effect = lower value 1.03 | S. cerevisiae deletion strains, locus YMR263W, strain SAP30, stronger effect = lower value 0.999 | S. cerevisiae deletion strains, locus YMR307W, strain GAS1, stronger effect = lower value 1.02 | S. cerevisiae deletion strains, locus YNL067W, strain RPL9B, stronger effect = lower value 1 | S. cerevisiae deletion strains, locus YNL071W, strain lat1, stronger effect = lower value 1.02 | S. cerevisiae deletion strains, locus YNL128W, strain TEP1, stronger effect = lower value 1 | S. cerevisiae deletion strains, locus YNL153C, strain GIM3, stronger effect = lower value 0.999 | S. cerevisiae deletion strains, locus YNL183C, strain NPR1, stronger effect = lower value 0.924 | S. cerevisiae deletion strains, locus YNL209W, strain ssb2, stronger effect = lower value 1.02 | S. cerevisiae deletion strains, locus YNL233W, strain BNI4, stronger effect = lower value 1.01 | S. cerevisiae deletion strains, locus YNL248C, strain rpa49, stronger effect = lower value 1.02 | S. cerevisiae deletion strains, locus YNL250W, strain rad50, stronger effect = lower value 0.994 | S. cerevisiae deletion strains, locus YNL271C, strain bni1, stronger effect = lower value 1 | S. cerevisiae deletion strains, locus YNL298W, strain CLA4, stronger effect = lower value 0.987 | S. cerevisiae deletion strains, locus YNL307C, strain MCK1, stronger effect = lower value 1.01 | S. cerevisiae deletion strains, locus YNL322C, strain KRE1 (second series), stronger effect = lower value 1.03 | S. cerevisiae deletion strains, locus YNL322C, strain KRE1, stronger effect = lower value 1 | S. cerevisiae deletion strains, locus YNR049C, strain mso1, stronger effect = lower value 1.03 | S. cerevisiae deletion strains, locus YNR052C, strain pop2, stronger effect = lower value 0.987 | S. cerevisiae deletion strains, locus YOL006C, strain TOP1, stronger effect = lower value 1.03 | S. cerevisiae deletion strains, locus YOL012C, strain htz1 0.893 | S. cerevisiae deletion strains, locus YOL147C, strain pex11, stronger effect = lower value 0.998 | S. cerevisiae deletion strains, locus YOR001W, strain rrp6, stronger effect = lower value 1.04 | S. cerevisiae deletion strains, locus YOR061W, strain CKA2, stronger effect = lower value 1 | S. cerevisiae deletion strains, locus YOR069W, strain VPS5, stronger effect = lower value 1.01 | S. cerevisiae deletion strains, locus YOR070C, strain gyp1, stronger effect = lower value 1.02 | S. cerevisiae deletion strains, locus YOR080W, strain dia2, stronger effect = lower value 1.04 | S. cerevisiae deletion strains, locus YOR083W, strain WHI5, stronger effect = lower value 1.01 | S. cerevisiae deletion strains, locus YOR106W, strain vam3, stronger effect = lower value 0.998 | S. cerevisiae deletion strains, locus YOR136W, strain idh2, stronger effect = lower value 0.999 | S. cerevisiae deletion strains, locus YOR144C, strain elg1, stronger effect = lower value 0.993 | S. cerevisiae deletion strains, locus YOR184W, strain ser1, stronger effect = lower value 0.978 | S. cerevisiae deletion strains, locus YOR231W, strain MKK1, stronger effect = lower value 0.971 | S. cerevisiae deletion strains, locus YOR265W, strain rbl2, stronger effect = lower value 1.03 | S. cerevisiae deletion strains, locus YOR270C, strain vph1, stronger effect = lower value 1.08 | S. cerevisiae deletion strains, locus YOR290C, strain snf2, stronger effect = lower value 1.01 | S. cerevisiae deletion strains, locus YOR316C, strain cot1, stronger effect = lower value 0.995 | S. cerevisiae deletion strains, locus YPL051W, strain arl3, stronger effect = lower value 1.02 | S. cerevisiae deletion strains, locus YPL055C, strain LGE1, stronger effect = lower value 0.951 | S. cerevisiae deletion strains, locus YPL078C, strain atp4, stronger effect = lower value 1.03 | S. cerevisiae deletion strains, locus YPL106C, strain sse1, stronger effect = lower value 1.11 | S. cerevisiae deletion strains, locus YPL240C, strain hsp82, stronger effect = lower value 1.02 | S. cerevisiae deletion strains, locus YPL241C, strain CIN2, stronger effect = lower value 0.991 | S. cerevisiae deletion strains, locus YPL256C, strain CLN2, stronger effect = lower value 0.983 | S. cerevisiae deletion strains, locus YPR119W, strain clb2, stronger effect = lower value 1 | S. cerevisiae deletion strains, locus YPR141C, strain kar3, stronger effect = lower value 1 | S. cerevisiae deletion strains, locus YPR163C, strain tif3, stronger effect = lower value 0.996 | S. cerevisiae deletion strains, locus YPR167C, strain met16, stronger effect = lower value 0.999 | S. cerevisiae deletion strains, strain wtn01, stronger effect = lower value 0.988 | S. cerevisiae strains, strain wild type, stronger effect = lower value 1
